Common to all, as to design: scale not given: direction of the effect not stated beside the values
The target of experiment [1] is Protein translocase subunit SecA (Escherichia coli (strain K12)) (UniProt P10408). As to the kind of experiment: Assay to Identify E. coli SecA ATPase Inhibitors. Type of experiment: functional. To be noted: 30 µM.
Experiment [2] addresses T1, Ubiquitin-activating enzyme e1, putative (Leishmania donovani (strain BPK282A1)) (UniProt E9BSI1).
T1 sequence (whole entry): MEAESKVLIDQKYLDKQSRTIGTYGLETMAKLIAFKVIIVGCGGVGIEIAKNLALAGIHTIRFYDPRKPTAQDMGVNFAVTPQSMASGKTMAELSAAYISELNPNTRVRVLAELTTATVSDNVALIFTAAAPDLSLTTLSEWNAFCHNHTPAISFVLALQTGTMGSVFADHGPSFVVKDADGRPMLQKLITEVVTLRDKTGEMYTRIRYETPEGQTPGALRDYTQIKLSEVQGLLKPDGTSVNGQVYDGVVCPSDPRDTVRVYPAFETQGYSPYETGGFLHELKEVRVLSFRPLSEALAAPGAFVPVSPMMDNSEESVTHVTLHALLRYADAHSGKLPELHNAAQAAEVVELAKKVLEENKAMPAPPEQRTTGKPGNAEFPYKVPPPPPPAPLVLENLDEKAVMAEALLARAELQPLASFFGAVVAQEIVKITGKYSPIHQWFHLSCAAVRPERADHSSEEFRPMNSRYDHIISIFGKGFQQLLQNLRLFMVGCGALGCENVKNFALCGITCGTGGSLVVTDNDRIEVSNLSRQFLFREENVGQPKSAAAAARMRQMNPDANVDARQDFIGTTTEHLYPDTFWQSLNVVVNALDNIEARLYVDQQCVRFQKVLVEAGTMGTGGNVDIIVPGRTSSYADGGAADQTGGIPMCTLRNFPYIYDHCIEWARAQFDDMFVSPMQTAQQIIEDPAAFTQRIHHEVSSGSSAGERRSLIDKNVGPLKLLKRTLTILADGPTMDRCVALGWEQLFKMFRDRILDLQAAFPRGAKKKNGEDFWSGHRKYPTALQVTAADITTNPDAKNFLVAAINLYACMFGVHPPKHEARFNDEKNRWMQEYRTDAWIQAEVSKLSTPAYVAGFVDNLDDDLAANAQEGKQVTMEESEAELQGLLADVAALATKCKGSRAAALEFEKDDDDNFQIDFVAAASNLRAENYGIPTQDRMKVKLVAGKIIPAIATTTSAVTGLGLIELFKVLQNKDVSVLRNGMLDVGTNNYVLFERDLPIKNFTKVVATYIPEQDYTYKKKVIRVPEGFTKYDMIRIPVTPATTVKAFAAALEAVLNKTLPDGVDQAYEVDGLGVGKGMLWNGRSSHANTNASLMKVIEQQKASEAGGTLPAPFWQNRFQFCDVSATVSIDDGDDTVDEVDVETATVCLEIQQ
As to the kind of experiment: Leishmania donovani Ubiquitin Activating Enzyme (LdE1). Type of experiment: functional. To be noted: 30 µM.

The target of experiment [3] is T2, Aspartate--tRNA(Asp/Asn) ligase (Mycobacterium tuberculosis (strain ATCC 25618 / H37Rv)) (UniProt P9WFW3). Note: in the data most compounds retested in dose-response had high values.
T2 sequence (whole entry): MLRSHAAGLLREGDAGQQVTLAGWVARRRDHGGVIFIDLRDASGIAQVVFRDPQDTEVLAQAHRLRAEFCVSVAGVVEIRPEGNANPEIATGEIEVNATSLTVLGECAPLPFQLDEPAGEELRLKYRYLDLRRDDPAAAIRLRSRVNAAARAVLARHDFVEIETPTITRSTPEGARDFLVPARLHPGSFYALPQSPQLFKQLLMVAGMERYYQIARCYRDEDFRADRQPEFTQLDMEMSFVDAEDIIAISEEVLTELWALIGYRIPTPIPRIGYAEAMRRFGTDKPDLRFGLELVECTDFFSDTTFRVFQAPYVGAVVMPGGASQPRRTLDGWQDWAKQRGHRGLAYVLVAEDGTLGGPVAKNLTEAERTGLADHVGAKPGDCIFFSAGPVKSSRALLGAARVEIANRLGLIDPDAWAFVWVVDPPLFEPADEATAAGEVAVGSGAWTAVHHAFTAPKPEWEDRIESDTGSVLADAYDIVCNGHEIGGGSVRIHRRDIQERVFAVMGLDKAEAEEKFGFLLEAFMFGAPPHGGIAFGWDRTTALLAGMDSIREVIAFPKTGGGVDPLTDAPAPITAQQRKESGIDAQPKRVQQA
As to the kind of experiment: Assay for Asp RNA synthetase-1 from Mycobacterium tuberculosis. It counts as functional. To be noted: 30 µM.

The target of experiment [4] is AMP-activated protein kinase, AMPK (Homo sapiens) (UniProt P54646+O43741+P54619+Q9UGJ0+Q9Y478+Q13131+Q9UGI9). Briefly: AMP-dependent Kinase enzyme assay. An in vitro enzyme assay that detects ADP turnover that is directly proportional to AMPK activity. This uses naive AMPK that is activated during the assay with MK-8722. Type of experiment: functional. To be noted: 30 µM.

In experiment [5] the target is Sialic acid-binding Ig-like lectin 9 (Homo sapiens) (UniProt Q9Y336). Briefly: Hs-Siglec9 ALPHAscreen SOP 20170721. To be noted: 10 µM. On the technique in general: Bead proximity is the source of the signal in Alpha formats.
Sialic acid-binding Ig-like lectin 9 (Homo sapiens), sequence (Q9Y336 whole entry): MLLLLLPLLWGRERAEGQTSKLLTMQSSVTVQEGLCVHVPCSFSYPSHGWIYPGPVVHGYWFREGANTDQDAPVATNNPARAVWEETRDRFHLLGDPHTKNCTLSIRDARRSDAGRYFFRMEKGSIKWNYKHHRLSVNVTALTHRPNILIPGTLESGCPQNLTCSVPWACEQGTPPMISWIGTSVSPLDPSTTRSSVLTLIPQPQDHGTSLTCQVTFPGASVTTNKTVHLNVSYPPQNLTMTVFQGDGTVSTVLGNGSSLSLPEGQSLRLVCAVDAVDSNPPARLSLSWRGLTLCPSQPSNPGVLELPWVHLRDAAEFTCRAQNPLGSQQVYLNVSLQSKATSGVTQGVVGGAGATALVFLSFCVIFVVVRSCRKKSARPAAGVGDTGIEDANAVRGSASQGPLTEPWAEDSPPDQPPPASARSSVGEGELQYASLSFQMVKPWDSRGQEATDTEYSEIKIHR
Experiment [6] relates to Trypanosoma cruzi. Briefly: Trypanosoma cruzi phosphomannomutase and mannose-1-phosphate guanylyltransferase assay. Type of experiment: functional. The conditions noted are these: 10 µM.
In experiment [7] the target is T3, Arginase-2, mitochondrial (Homo sapiens) (UniProt P78540).
T3 sequence (whole entry): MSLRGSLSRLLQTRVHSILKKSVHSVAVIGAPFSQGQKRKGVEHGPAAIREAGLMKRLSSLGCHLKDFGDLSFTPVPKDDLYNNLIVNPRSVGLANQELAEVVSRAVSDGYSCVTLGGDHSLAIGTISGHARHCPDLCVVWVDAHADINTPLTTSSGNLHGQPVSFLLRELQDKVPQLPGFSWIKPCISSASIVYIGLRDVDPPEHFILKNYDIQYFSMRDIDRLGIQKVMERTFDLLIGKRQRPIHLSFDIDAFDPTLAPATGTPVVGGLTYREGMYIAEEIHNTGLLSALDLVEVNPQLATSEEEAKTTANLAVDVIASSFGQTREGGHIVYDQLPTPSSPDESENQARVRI
Briefly: in vitro enzyme assay to detect the production of urea directly proportional to the activity of Arginase II. Note: in the data most compounds retested in dose-response had high values. It counts as functional. The conditions noted are these: 33.3 µM.

Experiment [8] addresses T4, Proteasome subunit beta (Trypanosoma cruzi) (UniProt O96673).
T4 sequence (whole entry): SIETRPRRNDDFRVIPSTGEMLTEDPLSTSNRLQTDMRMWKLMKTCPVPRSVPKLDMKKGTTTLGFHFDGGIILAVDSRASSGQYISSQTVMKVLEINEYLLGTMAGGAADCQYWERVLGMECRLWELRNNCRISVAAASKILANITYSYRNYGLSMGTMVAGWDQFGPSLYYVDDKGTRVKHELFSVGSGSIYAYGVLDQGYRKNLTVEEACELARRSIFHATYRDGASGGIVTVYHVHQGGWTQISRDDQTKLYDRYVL
Briefly: Trypanosoma cruzi proteasome chymotrypsin-like activity (TcProtChymo) assay. Note: in the data most compounds retested in dose-response had high values. It counts as functional. To be noted: 9.37 µM.

For experiment [9], the species on record is Homo sapiens. Briefly: To identify inhibition of the IFN signalling (Jak-Stat) pathway via expression of an eGFP reporter gene under the control of an IFN-stimulated response element (ISRE) containing MxA promoter. It counts as functional. To be noted: 30 µM. On the technique in general: In a reporter assay the amount or activity of a reporter protein is the signal.

The target in experiment [10] is Shiga toxin 2 (Escherichia coli O157:H7) (UniProt P09385+P09386). Briefly: E. coli 0.157:H7 Shiga Toxin SOP - stx2 screening assay. Type of experiment: functional. To be noted: 30 µM.
Experiment [11] has as its target T5, Tyrosyl-tRNA synthetase, putative (Trypanosoma cruzi (strain CL Brener)) (UniProt Q4DSP6).
T5 sequence (whole entry): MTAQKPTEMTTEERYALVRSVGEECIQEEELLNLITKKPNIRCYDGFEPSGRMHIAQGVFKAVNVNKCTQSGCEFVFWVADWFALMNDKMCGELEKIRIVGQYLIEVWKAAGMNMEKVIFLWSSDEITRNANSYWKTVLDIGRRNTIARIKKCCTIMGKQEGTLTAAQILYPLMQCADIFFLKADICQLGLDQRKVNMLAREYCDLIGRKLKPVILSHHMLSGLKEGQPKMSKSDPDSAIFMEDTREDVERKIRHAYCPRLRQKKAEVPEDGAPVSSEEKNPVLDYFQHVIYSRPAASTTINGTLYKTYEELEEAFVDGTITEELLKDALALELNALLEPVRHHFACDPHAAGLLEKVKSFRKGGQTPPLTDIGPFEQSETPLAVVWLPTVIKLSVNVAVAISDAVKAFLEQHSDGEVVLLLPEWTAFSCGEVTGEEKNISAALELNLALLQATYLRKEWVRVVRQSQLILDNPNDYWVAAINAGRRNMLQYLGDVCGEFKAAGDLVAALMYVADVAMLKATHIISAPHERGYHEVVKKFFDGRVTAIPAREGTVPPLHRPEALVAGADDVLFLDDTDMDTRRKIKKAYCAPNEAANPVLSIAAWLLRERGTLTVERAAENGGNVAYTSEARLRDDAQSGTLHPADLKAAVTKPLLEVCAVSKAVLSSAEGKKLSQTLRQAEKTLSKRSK
As to the kind of experiment: Trypanosoma cruzi tyrosyl tRNA synthetase (TcYRS) _High Tyrosine SOP. Note: in the data most compounds retested in dose-response had high values. It counts as functional. To be noted: 30 µM.

The target in experiment [12] is T5, Tyrosyl-tRNA synthetase, putative (Trypanosoma cruzi (strain CL Brener)). Briefly: Trypanosoma cruzi tyrosyl tRNA synthetase (TcYRS) SOP. Type of experiment: functional. The conditions noted are these: 30 µM.
Experiment [13] has as its target Chromo domain-containing protein 1 (Saccharomyces cerevisiae (strain ATCC 204508 / S288c) (Baker's yeast)) (UniProt P32657). As to the kind of experiment: ScCHD-1 Enzyme Inhibition Assay. Note: in the data most compounds retested in dose-response had high values. It counts as functional. The conditions noted are these: 30 µM.
Experiment [14] deals with N/A. As to the kind of experiment: Trypanosoma cruzi proteasome luciferase counter-screen. It counts as functional. To be noted: 9.37 µM. For orientation: Counterscreens check selectivity or assay interference.

Experimental findings from ChEMBL document CHEMBL3988442, “University of Dundee, Small-Polar-MMV Screening Library” (2021) are described below.

Values joined by “and” are separate entries in the source; they are usually repeats but may differ in a detail not shown here. Equal values may be shown once. For part of these data: Measured potencies and affinities stand elsewhere.

Chromo domain-containing protein 1 (Saccharomyces cerevisiae (strain ATCC 204508 / S288c) (Baker's yeast)), sequence (P32657 whole entry, the tested form may be a part): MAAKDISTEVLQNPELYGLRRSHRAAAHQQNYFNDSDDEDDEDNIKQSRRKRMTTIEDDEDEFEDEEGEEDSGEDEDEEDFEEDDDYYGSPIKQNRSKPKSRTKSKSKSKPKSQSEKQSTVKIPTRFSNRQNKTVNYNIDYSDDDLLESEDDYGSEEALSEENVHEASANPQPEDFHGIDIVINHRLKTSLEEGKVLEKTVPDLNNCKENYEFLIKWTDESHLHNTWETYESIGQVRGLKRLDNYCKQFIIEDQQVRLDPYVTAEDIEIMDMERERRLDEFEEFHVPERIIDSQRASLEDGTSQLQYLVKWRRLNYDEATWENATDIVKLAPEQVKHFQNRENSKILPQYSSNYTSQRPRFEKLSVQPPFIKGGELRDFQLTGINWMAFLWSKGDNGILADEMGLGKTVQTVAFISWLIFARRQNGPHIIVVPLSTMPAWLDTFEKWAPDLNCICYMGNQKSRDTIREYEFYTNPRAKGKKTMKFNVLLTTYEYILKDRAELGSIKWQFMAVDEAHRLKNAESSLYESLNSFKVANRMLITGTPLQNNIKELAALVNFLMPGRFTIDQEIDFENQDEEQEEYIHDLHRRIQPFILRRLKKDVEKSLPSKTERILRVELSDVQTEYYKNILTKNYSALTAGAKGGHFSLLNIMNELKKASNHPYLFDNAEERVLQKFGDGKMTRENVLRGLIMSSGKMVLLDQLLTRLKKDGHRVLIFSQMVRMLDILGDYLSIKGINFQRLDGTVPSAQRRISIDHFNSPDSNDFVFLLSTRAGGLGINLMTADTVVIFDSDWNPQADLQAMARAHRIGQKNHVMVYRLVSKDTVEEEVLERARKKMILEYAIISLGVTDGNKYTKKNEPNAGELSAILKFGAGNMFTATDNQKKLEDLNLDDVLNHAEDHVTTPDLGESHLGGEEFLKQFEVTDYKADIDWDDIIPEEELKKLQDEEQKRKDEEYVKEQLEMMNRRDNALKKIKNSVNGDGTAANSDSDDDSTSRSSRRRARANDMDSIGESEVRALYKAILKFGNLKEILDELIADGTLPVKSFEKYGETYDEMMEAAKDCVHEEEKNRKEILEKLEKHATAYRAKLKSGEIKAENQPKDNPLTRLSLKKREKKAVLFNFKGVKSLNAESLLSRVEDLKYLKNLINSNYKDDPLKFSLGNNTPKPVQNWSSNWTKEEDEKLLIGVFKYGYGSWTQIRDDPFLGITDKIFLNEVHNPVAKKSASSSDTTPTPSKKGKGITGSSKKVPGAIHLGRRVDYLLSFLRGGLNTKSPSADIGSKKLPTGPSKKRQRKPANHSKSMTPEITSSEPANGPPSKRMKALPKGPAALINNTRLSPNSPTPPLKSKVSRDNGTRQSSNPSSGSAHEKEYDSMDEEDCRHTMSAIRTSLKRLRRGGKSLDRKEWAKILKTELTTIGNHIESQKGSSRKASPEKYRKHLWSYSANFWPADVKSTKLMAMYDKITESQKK
Protein translocase subunit SecA (Escherichia coli (strain K12)), sequence (P10408 whole entry): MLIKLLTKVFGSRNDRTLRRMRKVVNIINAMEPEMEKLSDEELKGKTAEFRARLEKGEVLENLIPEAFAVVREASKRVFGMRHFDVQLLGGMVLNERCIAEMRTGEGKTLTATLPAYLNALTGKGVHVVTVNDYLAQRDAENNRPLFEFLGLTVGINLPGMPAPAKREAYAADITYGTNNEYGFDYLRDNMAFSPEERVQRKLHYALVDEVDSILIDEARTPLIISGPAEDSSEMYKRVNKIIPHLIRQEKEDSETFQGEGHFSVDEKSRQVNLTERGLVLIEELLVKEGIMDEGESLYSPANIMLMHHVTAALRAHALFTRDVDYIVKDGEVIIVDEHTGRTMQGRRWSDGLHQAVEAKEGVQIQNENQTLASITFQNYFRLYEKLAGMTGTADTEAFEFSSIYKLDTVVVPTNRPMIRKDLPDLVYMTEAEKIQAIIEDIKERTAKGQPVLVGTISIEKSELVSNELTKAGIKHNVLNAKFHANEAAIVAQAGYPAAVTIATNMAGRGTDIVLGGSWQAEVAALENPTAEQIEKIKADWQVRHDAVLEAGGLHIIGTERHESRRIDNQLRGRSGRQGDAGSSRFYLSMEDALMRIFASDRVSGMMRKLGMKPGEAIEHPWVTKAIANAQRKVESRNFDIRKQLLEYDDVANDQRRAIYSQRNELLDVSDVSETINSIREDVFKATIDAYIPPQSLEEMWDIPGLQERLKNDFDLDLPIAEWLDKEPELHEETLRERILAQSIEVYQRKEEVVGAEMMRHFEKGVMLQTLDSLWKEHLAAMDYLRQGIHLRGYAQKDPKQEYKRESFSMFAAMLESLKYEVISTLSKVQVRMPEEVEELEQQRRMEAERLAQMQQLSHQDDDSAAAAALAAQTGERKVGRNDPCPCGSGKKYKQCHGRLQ

`Cc1nc(NCC2CC2)nc2c1COCC21CCN(C)C1` (configuration not stated): the Percent Effect in [1] was -1.26%; in [2], 18.7%; in experiment [3] it was -1.49%; in [4] it was 0.667%; in experiment [5], -4.41%; in experiment [6], 2.17%. Also, the Percent Effect in experiment [7] was found to be 46.4%; in experiment [8], 19.1%; in [9], 2.6%; in [10], 2.88%; in [11] it was 4.25%; in experiment [12], 16.7%. Also, the Percent Effect in experiment [13] was -6.2%.
For `CC(Cn1cccn1)NCc1csc(-c2cccs2)n1` (configuration not stated), the Percent Effect in experiment [1] is -0.415%; in [2], 5.41%; in [3], -4.5%; in [4] it was -7.34%; in experiment [5], -3.93%; in experiment [6], -4.81%. In addition, the Percent Effect in experiment [7] was -0.802%; in [8], 79.3% and 83.2% and 84%; in experiment [14], 52.8% and 51.5%; in experiment [9] it was 17.6%; in experiment [10], 21.1%; in experiment [11] it was 7.39%. Moreover, the Percent Effect is 13.6% in experiment [12] and -4.55% in experiment [13].
